Results as given in PubChem BioAssay AID1566 (Sanford-Burnham Center for Chemical Genomics, 2009).
Out of some 290,000 compounds screened, about 1,800 (0.62%) were called active. Many of the other results were omitted from the sample, so actives are more common in it than they were. Unmarked numbers belong to inactive results. Cut-off read from the data, not from the text of the source: active = inhibition above about 50%; inactive = the rest.

Assay: inhibition of NOD2-driven NF-kB reporter – cell-based, luminescence, uHTS, HEK293 (AID 1566)
Settings: HEK293 NOD2/NF-kB luciferase reporter, at 4 µM, hits give high values

First: O=C1CCCN2N=C(SCC(=O)Nc3cccc(F)c3)SC2=N1
Second: O=C1CCCN2N=C(SCC(=O)Nc3cccc(Cl)c3)SC2=N1
The inhibition of the first is lower: -16.8% for the first, 43.7% for the second.

Going from `CCC(C(=O)NCCCN1CCCCCC1)n1nc(C)c2sc3ccccc3c2c1=O` (stereo not drawn) to `Cc1nn(-c2cc(N3CCCCC3)ccc2[N+](=O)[O-])c(=O)c2ccccc12`, the inhibition rises from -40.3% to -6.2%.

Compared with `CCC(C)(C)c1ccc(OCCCC[n+]2ccc(C)cc2)c(C(C)(C)CC)c1`, `CCC(C)(C)c1ccc(OCCCC[n+]2ccccc2)c(C(C)(C)CC)c1` is lower in inhibition: 29.7% for the first, 12% for the second.

Compared with `CC(C)(C)NC(=O)NC(=O)COC(=O)Cc1c(Cl)cccc1Cl`, `Cc1ccc(NC(=O)C(CC(C)C)NC(N)=O)cc1Cl` (stereo not drawn) is lower in inhibition: 1.1% for the first, -3.3% for the second.

Going from `COc1ccc(CCNc2oc(Cc3ccccc3)nc2C#N)cc1OC` to `COc1ccc(CCNc2oc(COc3ccccc3F)nc2C#N)cc1OC`, the inhibition falls from 36.6% to 9.2%.

Going from `COc1ccc(CCNc2oc(COc3ccc(F)cc3)nc2C#N)cc1` to `COc1ccc(CCNc2oc(COc3ccccc3)nc2C#N)cc1`, the inhibition rises from -49.7% to -27.2%.

First: CCOC(=O)N1CCN(C(=O)CSc2nc3c(cnn3-c3ccccc3)c(=O)[nH]2)CC1
Second: Cn1c(=O)n(CC(=O)O)c(=O)c2c1nc1n2CCCN1CCc1ccccc1
The inhibition of the first is lower: 2.1% for the first, 4.6% for the second.

First: COc1ccc(-c2cc(=O)oc3c(C)c(OCC(=O)NCC4CCC(C(=O)O)CC4)ccc23)cc1 (stereo not drawn)
Second: COc1ccc(-c2cc(=O)oc3cc(OCC(=O)N4C[C@H]5C[C@@H](C4)c4cccc(=O)n4C5)ccc23)cc1
The inhibition of the first is higher: 23.3% for the first, 3.1% for the second.

First: N#CC1=C(SCC(=O)NC2CC2)NC(=O)C(C#N)C12CCCCC2 (stereo not drawn)
Second: CCSC1=C(C#N)C2(CCCCC2)C(C#N)C(=O)N1 (stereo not drawn)
The inhibition of the first is lower: -1.6% for the first, 10.3% for the second.

Compared with `CCC(C)[C@H](NC(=O)C1CC(=O)N(c2ccc(OC)cc2)C1)C(=O)N1CCCCC1` (stereo partly drawn), `CCC(=O)C1CCCN(C(=O)c2ccc3nc(-c4cccc(OC)c4)oc3c2)C1` (stereo not drawn) is lower in inhibition: 12.9% for the first, -51.5% for the second.

Compared with `COC(=O)c1ncn(C2OC(COC(C)=O)C(OC(C)=O)C2OC(C)=O)n1` (stereo not drawn), `COc1ccc(C(=O)N2CCC(n3nccc3NC(=O)C3CC3)CC2)c(OC)c1OC` is lower in inhibition: 18.8% for the first, 12.7% for the second.

First: CCN1CCN(CCC(=O)Nc2ccc(F)c(F)c2)CC1
Second: CC(C)Cc1cc(C(=O)N2CCCC(C(=O)c3cc(F)ccc3F)C2)n(C)n1 (stereo not drawn)
The inhibition of the first is lower: 1.5% for the first, 23.7% for the second.

Compared with `CCN(CC)S(=O)(=O)c1ccc2nnn(O)c2c1`, `CCN(CC)S(=O)(=O)c1cc(NC(=O)[C@@H](NC(N)=O)C(C)C)ccc1C` is higher in inhibition: -3.6% for the first, 6.6% for the second.

Compared with `Cc1ccc(-n2nc3c(=O)n(CCCC(=O)N4CCC(C)CC4)nc(C)c3c2C)cc1`, `Cc1ccc(-n2nc(C)c3c(=O)[nH]c(C(F)(F)F)nc32)cc1` is higher in inhibition: 27.9% for the first, 32.3% for the second.

Going from `Cc1nn(-c2ccccc2)c2nc(C(F)(F)F)[nH]c(=O)c12` to `Cc1ccc(C(=O)Nc2cccc(C(F)(F)F)c2)cc1Nc1ccccn1`, the inhibition falls from 30.5% to -0.8%.

First: O=C(COc1ccc(Cl)cc1Cl)Nc1ccc(Cl)cn1
Second: O=C(CCCOc1ccc(Cl)cc1Cl)Nc1ccccn1
The inhibition of the first is lower: -209% for the first, -183% for the second.

Compared with `Cc1cccc(NC2=NCC(=O)N2CCc2ccccc2)c1`, `Cc1cccc(NC(=O)C(Cc2ccccc2)n2cccc2)c1` (stereo not drawn) is higher in inhibition: -0.2% for the first, 9.8% for the second.

First: COc1cc(C(=O)N(c2ccc(C)c(C)c2)C2C=CS(=O)(=O)C2)cc(OC)c1OC (stereo not drawn)
Second: COCCNC(=O)c1cc2cc3ccc(OC)cc3nc2o1
The inhibition of the first is lower: -4.9% for the first, 11.5% for the second.

Going from `COc1ccc(-c2noc(CCC(=O)O)n2)cc1` to `O=C(O)CCCc1nc(-c2ccccc2)no1`, the inhibition falls from 11.3% to -10%.

Compared with `O=C(NCCc1ccc(C(F)(F)F)cc1)C1CCC(=O)N(CCc2cccc(F)c2)C1` (stereo not drawn), `COc1cccc(CNC(=O)CCNC(=O)C2CCN(S(=O)(=O)c3ccc(F)cc3)CC2)c1` is higher in inhibition: -4.6% for the first, 9% for the second.

First: COc1ccc(/C=C2\CCC/C(=C\C=N\N(C)C)C2=O)cc1
Second: CN(C)/N=C/C=C1\CC/C(=C\c2ccc(Br)cc2)C1=O
The inhibition of the first is lower: -25.5% for the first, -21.2% for the second.

First: Cc1ccc(-c2cc(C(F)F)nc(N3CCOCC3)n2)cc1
Second: O=C(Nc1ccc2cn[nH]c2c1)c1ccc(Cl)c(S(=O)(=O)N2CCOCC2)c1
The inhibition of the first is higher: 15.5% for the first, -3.7% for the second.

Compared with `O=C1CCN(C2CCN(Cc3nc(Cc4ccccc4F)no3)CC2)CCN1`, `CCN(CC)c1ccc(/C=N/N2CCN(Cc3ccccc3Cl)CC2)cc1` is lower in inhibition: 5.8% for the first, 4.7% for the second.

First: O=C(NC(O)C(=O)c1ccccc1)c1cccs1 (stereo not drawn)
Second: c1ccc(CNc2ncnc3sccc23)cc1
The inhibition of the first is lower: 10% for the first, 44.5% for the second.

First: CC(C)(C)c1ccc(C(=O)NNC(=O)c2cccc(-n3cnnn3)c2)cc1
Second: CC(C)(C)c1ccc(C(=O)OC/C(O)=C(\C#N)c2nc3ccccc3s2)cc1
The inhibition of the first is lower: 13.7% for the first, 30.1% for the second.

First: Cc1nc(N2CCN(c3ccccn3)CC2)c2c(C)c(C(=O)Nc3ccc(F)cc3F)sc2n1
Second: Cc1nc(N2CCN(c3ccccn3)CC2)c2c(C)c(C(=O)Nc3ccc(F)cc3Cl)sc2n1
The inhibition of the first is lower: 3.4% for the first, 33.8% for the second.

First: Cc1nc(N2CCN(c3ccccn3)CC2)c2c(C)c(C(=O)Nc3ccc(Cl)cc3)sc2n1
Second: Cc1nc(N2CCN(c3ccccn3)CC2)c2c(C)c(C(=O)Nc3c(F)cc(F)cc3Br)sc2n1
The inhibition of the first is lower: 15.9% for the first, 33.9% for the second.

Going from `Cc1c(C(=O)N2CCN(c3ccccc3)CC2)sc2ncnc(N3CCN(c4ccccn4)CC3)c12` to `Cc1c(C(=O)N2CCN(c3ccccn3)CC2)sc2ncnc(N3CCOCC3)c12`, the inhibition falls from 39.4% to -1.8%.

First: Cc1nc(N2CCN(c3ccccn3)CC2)c2c(C)c(C(=O)N3CCN(c4cccc(Cl)c4)CC3)sc2n1
Second: COc1ccccc1N1CCN(C(=O)c2sc3nc(C)nc(N4CCN(c5ccccn5)CC4)c3c2C)CC1
The inhibition of the first is higher: 38.7% for the first, 16% for the second.

Going from `O=C1CCCN1CCCNS(=O)(=O)c1ccc(Br)cc1` to `NC(=O)CC(NC(=O)Cc1ccc(Br)cc1)c1ccc(NCCN2CCOCC2)c([N+](=O)[O-])c1` (stereo not drawn), the inhibition falls from 6.2% to -1.2%.

Compared with `COc1ccc(C(=O)Nc2ccc(NC(=O)c3cnccn3)cn2)cc1`, `Cc1ccc(C(=O)Nc2cccc(C(F)(F)F)c2)cc1Nc1cnccn1` is higher in inhibition: -1.7% for the first, 14% for the second.

Going from `O=C1/C(=C/c2cccnc2)CC/C1=C\c1cccnc1` to `CN1C/C(=C/c2cccnc2)C(=O)/C(=C/c2cccnc2)C1`, the inhibition rises from 1.3% to 10.1%.

First: COc1cc(COc2ccc(-c3nnco3)cc2)ccc1OC(F)F
Second: Cc1ccc(COc2ccc(-c3nnco3)cc2)cc1
The inhibition of the first is higher: 6.2% for the first, -78.6% for the second.

Compared with `COc1ccnc(Oc2ccccc2)c1C(=O)N/C=N/OCc1ccccc1F`, `O=C(NC1=C(Nc2ccc(Cl)cc2)C(=O)c2ccccc2C1=O)c1ccccc1` is higher in inhibition: 2.7% for the first, 24.3% for the second.

Compared with `CCCCCCn1c(NCC)nc2c1c(=O)n(C)c(=O)n2C`, `CCCCn1c(=O)c(CCC(=O)OCC(=O)Nc2cccc3ccccc23)nc2ccccc21` is lower in inhibition: 30% for the first, 15.7% for the second.

Compared with `COc1ccc2cc3cc(C(=O)NCCC(C)C)oc3nc2c1`, `COc1ccc(/C(C)=N/NC(=O)c2nnn(-c3nonc3N)c2-c2ccccc2)cc1` is lower in inhibition: 10.4% for the first, 6.5% for the second.

Going from `O=C(Cc1ccccc1)NNC(=O)C1CC=CCC1` (stereo not drawn) to `CCc1nnc(NC(=O)COc2ccccc2[N+](=O)[O-])s1`, the inhibition falls from 5.2% to -7.9%.

Compared with `Cc1csc(NC(=O)c2c(O)c3c(n(CC(C)C)c2=O)CCCC3)n1`, `CCn1c(=O)n(CC)c2cc(S(=O)(=O)N3CCCCC3)c(C)cc21` is lower in inhibition: 23.7% for the first, -12.1% for the second.

Compared with `O=C(NC1=C(Nc2ccc(F)cc2)C(=O)c2ccccc2C1=O)c1ccc(Cl)cc1`, `N#C/C(=C(/O)COC(=O)c1ccc(C#N)cc1)c1nc2ccccc2s1` is higher in inhibition: -10.9% for the first, -9.9% for the second.

Going from `CSc1nc(N)c2c(C)c(C)sc2n1` to `N#CC1=C(N)Oc2n[nH]c(-c3cccnc3)c2C1c1cc(F)ccc1F` (stereo not drawn), the inhibition falls from -1.2% to -1.5%.

Compared with `CCOC(=O)C(=CNc1ccc(C#N)cc1)C(=O)OCC`, `CCOC(=O)C(=CNc1ccc(NC2=NCC(C)(C)S2)cc1)C(=O)OCC` is higher in inhibition: 8.2% for the first, 34.9% for the second.

Compared with `C=C(C)C(=O)Oc1ccc(N2C(=O)[C@@H]3C4C=CC(C4)[C@@H]3C2=O)cc1`, `c1cncc(CNc2ncnc3sccc23)c1` is higher in inhibition: -1.5% for the first, 21.1% for the second.

With `O=C1CCCN2N=C(SCC(=O)Nc3cccc(C(F)(F)F)c3)SC2=N1` the inhibition was 58.1% (active).
For `O=C(COc1ccc(Cl)cc1Cl)Nc1ccccn1`, the inhibition was 62.1% (active).
With `COc1ccc(-c2noc(CCCC(=O)O)n2)cc1` the inhibition was 57.7% (active).
For `CN(C)/N=C/C=C1\CCC/C(=C\c2ccc(F)c(F)c2)C1=O`, the inhibition was 63% (active).
For `CCC1C/C(=C\c2cccnc2)C(=O)/C(=C/c2cccnc2)C1` (stereo not drawn), the inhibition was 94.6% (active).
In the case of `CCOC(=O)C(=CNc1ccc(NC2=NCC(C)S2)cc1)C(=O)OCC` (stereo not drawn), the inhibition is reported as 55.5% (active).
For `N#C/C(=C(/O)COC(=O)c1ccccc1O)c1nc2ccccc2s1`, the inhibition was 52.7% (active).
For `Fc1ccccc1CNc1ncnc2sccc12`, the inhibition was 56.7% (active).
For `CCN(CC)S(=O)(=O)c1cc(NC(=O)C(CC(C)C)NC(N)=O)ccc1C` (stereo not drawn), the inhibition was 57.5% (active).
